In PubChem BioAssay (NCATS):
Inconclusive results are not listed. The source made the active and inactive calls. Unless noted, calls come from the whole dose curve; as a rule, active = well fitted curve in the direction sought with a large enough effect; inconclusive = small, poorly fitted or top-dose-only effect, or another doubt; inactive = no such curve, though single readings can be large; an effect the other way counts as inactive or inconclusive.

Assays:
[1] = biological target: Protein phosphatase 1D (Homo sapiens) (UniProt O15297); test: RapidFire Mass Spectrometry qHTS Assay for Modulators of WT P53-Induced Phosphatase 1 (WIP1) (AID 1347424);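 note: amount of dephosphorylated VEPPL-S-QETFS peptide product formed by WIP1; series mostly up to about 63 µM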
Outline: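 10 nM WIP1 + cpd, 1 h RT; + 2 uM VEPPL-pS-QETFS, 5 min RT; stop 0.5% formic acid; labelled product standard 1 uM; RapidFire MS. Buffer 50 mM Tris pH 7.5, 30 mM MgCl2, 1 mM TCEP.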

[2] = biological target: Protein phosphatase 1D (Homo sapiens) (UniProt O15297); test: Rhodamine-PBP qHTS Assay for Modulators of WT P53-Induced Phosphatase 1 (WIP1) (AID 1347425)
Outline: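 WIP1 (5 nM final) was preincubated with compound for 1 hour at room temperature. It then dephosphorylated 10 uM VEPPL-pS-QETFS peptide in Tris-HCl pH 7.5 with 30 mM MgCl2. Released Pi was detected by 10 uM Rh-PBP fluorescence (ex 525/em 598 nm) read at 1-min intervals for 11 min, as delta f1 - f0.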

[3] = Primary qHTS for inhibitors of La Crosse Virus (LACV) - induced cell death in SH-SY5Y cells (AID 1508616);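 note: top concentration of the series differs between compounds; higher means more rescue of cells from virus-induced death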
Outline: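 SH-SY5Y cells (6000/well) plated 24 h, then given compounds by pin transfer and LACV at 0.01 MOI for 6 days at 37C. Viability measured by ATPLite luminescence, normalized to infected DMSO and uninfected DMSO.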

[4] = biological target: Calcium and integrin-binding protein 1 (Homo sapiens) (UniProt Q99828); test: Primary qHTS for Identification of Calcium Integrin Binding Protein 1 (CIB1) Competitor (AID 1508620);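 note: GST tagged CIB1 binding a fluorescein labelled alphaIIb integrin peptide tracer; top concentration of the series differs between compounds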
Outline: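 CIB1-GST (1 uM final) and compound incubated 15 min at room temperature before adding FITC-alphaIIb peptide tracer (100 nM final). Competition for binding read by fluorescence polarization (ex 480, em 540) after another 15 min at room temperature.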

[5] = Primary qHTS for small molecule stabilizers of the endoplasmic reticulum resident proteome: Secreted ER Calcium Modulated Protein (SERCaMP) assay (AID 1508630)
Outline: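 GLuc-SERCaMP-expressing SH-SY5Y cells, pretreated 16 h with compound, are challenged with thapsigargin to empty ER calcium stores; after 4 h, coelenterazine is added directly to the medium and luminescence is imaged.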

[6] = A High-Content qHTS Against Drug Library for the Identification of Small Molecules that Inhibit DYT1 Early Onset Primary Dystonia-Associated Cell Pathology (AID 1645839; calls by dose curve; note: series mostly up to about 46 µM)
Outline: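 In this high-content image screen, delE TorsinA mislocalization in inducible Flp-In 293 cells is scored as %pathology, with cell count serving as the counterscreen. Compound exposure lasts 48 h under tetracycline induction in reduced-serum medium.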

[7] = biological target: Cytochrome P450 2D6 (Homo sapiens) (UniProt P10635); test: Cytochrome P450 family 2 subfamily D member 6 (CYP2D6) small molecule antagonists: luciferase biochemical (cell-free) qHTS assay (AID 1645840; active = well fitted curve in the direction sought with a large enough effect in the repeat runs; an effect the other way counts as inactive or inconclusive; note: nearly all actives have a fitted effect of over 55% in size; note: potency is the fitted concentration of half-maximal effect)
Outline: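 P450-Glo luminescent screen: recombinant CYP2D6 enzyme–proluciferin substrate mix preincubated with compound 10 min at room temperature, then NADPH regeneration added for 1 h at room temperature. Detection reagent added for 20 min; luciferin light read as relative luminescence units.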

[8] = Primary qHTS for inhibitors of nuclear receptor binding SET domain protein 2 (NSD2) in an isogenic RCH-ACV NSD2 p.E1099K mutant (9B) (AID 1645876); note: nearly all actives have a fitted effect of over 70% in size; note: potency is the fitted concentration of half-maximal effect
[9] = Primary qHTS for inhibitors of nuclear receptor binding SET domain protein 2 (NSD2) in an RCH-ACV wild type WT cells (2C) (AID 1645877); note: nearly all actives have a fitted effect of over 70% in size; note: potency is the fitted concentration of half-maximal effect
[10] = biological target: Cytochrome P450 2C9 (Homo sapiens) (UniProt P11712); test: Cytochrome P450 family 2 subfamily C member 9 (CYP2C9) small molecule antagonists: luciferase biochemical (cell-free) qHTS assay (AID 1645842; active = well fitted curve in the direction sought with a large enough effect in the repeat runs; an effect the other way counts as inactive or inconclusive; note: series mostly up to about 57 µM; nearly all actives have a fitted effect of over 55% in size)
Outline: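 Luminescence, after 20 min with luciferin detection reagent, reflected CYP2C9 turnover during a 1 h NADPH-driven reaction at 37C. Enzyme-substrate mix contained 0.4% bovine serum albumin and was preincubated with compound 10 min at room temperature.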

[11] = biological target: N-terminal Xaa-Pro-Lys N-methyltransferase 1 (Homo sapiens) (UniProt Q9BV86); test: Confirmatory qHTS for Inhibitors of N-terminal methyltransferase 1 (NTMT1): MTaseGlo Assay (AID 1645874);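 note: luminescence from SAH made as NTMT1 methylates SPKRIA peptide using SAM; series mostly up to about 100 µM; nearly all actives have a fitted effect of over 65% in size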
Outline: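 NTMT1 (125 nM) preincubated 15 min with compound and 100 uM SAM, then 1 uM SPKRIA peptide added for 30 min at room temperature. SAH detected by MTase-Glo luminescence; normalized to no-enzyme and DMSO controls, fitted to 4-parameter Hill.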

Measured: Potency

Chain of Protein phosphatase 1D (Homo sapiens) (O15297 whole entry, looked up): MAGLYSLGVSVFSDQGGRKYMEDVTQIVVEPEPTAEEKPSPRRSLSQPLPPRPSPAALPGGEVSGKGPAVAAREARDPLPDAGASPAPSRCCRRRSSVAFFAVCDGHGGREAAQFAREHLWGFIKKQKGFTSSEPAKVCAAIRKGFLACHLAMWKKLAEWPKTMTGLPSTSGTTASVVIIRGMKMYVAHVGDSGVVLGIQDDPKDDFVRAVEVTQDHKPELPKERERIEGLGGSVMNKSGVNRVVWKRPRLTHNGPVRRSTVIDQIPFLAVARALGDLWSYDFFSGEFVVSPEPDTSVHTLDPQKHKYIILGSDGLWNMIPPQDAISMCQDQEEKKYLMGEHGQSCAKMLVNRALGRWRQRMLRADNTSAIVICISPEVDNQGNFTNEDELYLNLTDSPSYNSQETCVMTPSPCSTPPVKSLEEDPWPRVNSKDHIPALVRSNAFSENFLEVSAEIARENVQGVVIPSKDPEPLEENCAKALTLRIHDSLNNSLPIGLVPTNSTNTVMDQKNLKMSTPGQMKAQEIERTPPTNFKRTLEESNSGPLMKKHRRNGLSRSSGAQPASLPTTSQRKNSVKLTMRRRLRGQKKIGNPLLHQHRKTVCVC
Chain of Cytochrome P450 2C9 (Homo sapiens) (P11712 whole entry, looked up): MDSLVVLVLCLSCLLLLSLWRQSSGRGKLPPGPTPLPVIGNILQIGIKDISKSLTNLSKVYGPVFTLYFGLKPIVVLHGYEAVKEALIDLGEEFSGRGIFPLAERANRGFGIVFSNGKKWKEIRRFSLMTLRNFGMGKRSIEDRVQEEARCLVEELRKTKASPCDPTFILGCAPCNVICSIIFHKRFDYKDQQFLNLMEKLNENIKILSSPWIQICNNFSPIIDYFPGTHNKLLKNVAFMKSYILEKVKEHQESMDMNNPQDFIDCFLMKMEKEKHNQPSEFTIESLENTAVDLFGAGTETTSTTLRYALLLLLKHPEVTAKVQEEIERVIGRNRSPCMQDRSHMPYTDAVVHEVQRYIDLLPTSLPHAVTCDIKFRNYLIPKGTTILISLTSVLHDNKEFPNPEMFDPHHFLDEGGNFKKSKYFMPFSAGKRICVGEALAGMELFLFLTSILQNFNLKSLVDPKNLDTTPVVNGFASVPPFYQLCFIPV
Chain of Cytochrome P450 2D6 (Homo sapiens) (P10635 whole entry, looked up): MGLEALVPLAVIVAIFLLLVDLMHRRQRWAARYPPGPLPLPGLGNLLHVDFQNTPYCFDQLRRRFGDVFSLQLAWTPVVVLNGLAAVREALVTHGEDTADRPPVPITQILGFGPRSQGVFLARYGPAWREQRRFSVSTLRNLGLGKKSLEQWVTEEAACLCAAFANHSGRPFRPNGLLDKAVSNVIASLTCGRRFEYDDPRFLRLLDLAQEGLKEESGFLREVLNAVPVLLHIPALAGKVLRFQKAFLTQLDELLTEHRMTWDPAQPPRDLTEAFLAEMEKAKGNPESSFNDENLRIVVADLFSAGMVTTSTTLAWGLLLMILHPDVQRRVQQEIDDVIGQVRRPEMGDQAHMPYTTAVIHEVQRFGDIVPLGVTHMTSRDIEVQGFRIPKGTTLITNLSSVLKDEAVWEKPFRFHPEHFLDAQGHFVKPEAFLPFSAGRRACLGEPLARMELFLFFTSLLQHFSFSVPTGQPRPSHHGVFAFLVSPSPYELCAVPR
Chain of Calcium and integrin-binding protein 1 (Homo sapiens) (Q99828 whole entry, looked up): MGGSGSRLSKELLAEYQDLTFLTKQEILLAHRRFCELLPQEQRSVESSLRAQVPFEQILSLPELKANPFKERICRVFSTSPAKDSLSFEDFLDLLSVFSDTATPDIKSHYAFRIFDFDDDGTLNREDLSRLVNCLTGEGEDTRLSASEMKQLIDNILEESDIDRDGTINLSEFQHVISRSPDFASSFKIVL
Chain of N-terminal Xaa-Pro-Lys N-methyltransferase 1 (Homo sapiens) (Q9BV86 whole entry, looked up): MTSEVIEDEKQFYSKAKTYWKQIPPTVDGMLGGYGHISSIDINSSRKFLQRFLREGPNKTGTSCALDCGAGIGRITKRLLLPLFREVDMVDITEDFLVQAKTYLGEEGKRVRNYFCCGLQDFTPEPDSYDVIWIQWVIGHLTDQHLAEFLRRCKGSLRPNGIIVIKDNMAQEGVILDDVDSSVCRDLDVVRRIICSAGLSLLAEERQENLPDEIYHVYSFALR

C=CCc1ccc(O)c(OC)c1
not listed: [10] | [11]
inactive: all other assays above

CCCSS/C(CCO)=C(\C)N(C=O)Cc1cnc(C)nc1N
active: [8] 15 µM | [9] 16.8 µM
not listed: [11]
inactive: all other assays above

Cc1cc(=O)n(-c2ccccc2)n1C
not listed: [10] | [11]
inactive: all other assays above

CC1(C)O[C@@H]2C[C@H]3[C@@H]4C[C@H](F)C5=CC(=O)CC[C@]5(C)[C@H]4[C@@H](O)C[C@]3(C)[C@]2(C(=O)CO)O1
active: [9] 0.0094 µM
not listed: [8] | [11]
inactive: all other assays above

C[C@]12CC[C@@H]3c4ccc(O)cc4CC[C@H]3[C@@H]1C[C@@H](O)[C@@H]2O
not listed: [6] | [9]
inactive: all other assays above

Nc1ccc(C(=O)O)cc1
not listed: [11]
inactive: all other assays above

CC(=O)OCC(=O)[C@@]1(OC(C)=O)[C@@H](C)C[C@H]2[C@@H]3C[C@H](F)C4=CC(=O)C=C[C@]4(C)[C@@]3(F)[C@@H](O)C[C@@]21C
active: [9] 0.0188 µM
not listed: [8] | [10] | [11]
inactive: all other assays above

CC(C)NC[C@@H](O)COc1cccc2ccccc12
not listed: [7] | [8] | [9] | [11]
inactive: all other assays above

C[C@H](CCC(=O)O)[C@H]1CC[C@H]2[C@@H]3C(=O)C[C@@H]4CC(=O)CC[C@]4(C)[C@H]3CC(=O)[C@]12C
not listed: [6] | [11]
inactive: all other assays above

CCCCOc1ccc(OCCCN2CCOCC2)cc1
active: [7] 13.8 µM
inactive: [1] | [2] | [3] | [4] | [5] | [10]
